This passage reports activity, negative = inhibition results from PubChem BioAssay (NCATS).

Records with an inconclusive call do not appear. A number with no mark means an inactive call. The source made the active and inactive calls. The call rests on the fitted dose curve; in most records, active means well fitted inhibition curve with a large enough effect; inconclusive means small, poorly fitted or top-dose-only effect; inactive means flat fitted curve, though single readings scatter.

Lysine-specific demethylase 5B (Homo sapiens), sequence (Q9UGL1 whole entry, looked up): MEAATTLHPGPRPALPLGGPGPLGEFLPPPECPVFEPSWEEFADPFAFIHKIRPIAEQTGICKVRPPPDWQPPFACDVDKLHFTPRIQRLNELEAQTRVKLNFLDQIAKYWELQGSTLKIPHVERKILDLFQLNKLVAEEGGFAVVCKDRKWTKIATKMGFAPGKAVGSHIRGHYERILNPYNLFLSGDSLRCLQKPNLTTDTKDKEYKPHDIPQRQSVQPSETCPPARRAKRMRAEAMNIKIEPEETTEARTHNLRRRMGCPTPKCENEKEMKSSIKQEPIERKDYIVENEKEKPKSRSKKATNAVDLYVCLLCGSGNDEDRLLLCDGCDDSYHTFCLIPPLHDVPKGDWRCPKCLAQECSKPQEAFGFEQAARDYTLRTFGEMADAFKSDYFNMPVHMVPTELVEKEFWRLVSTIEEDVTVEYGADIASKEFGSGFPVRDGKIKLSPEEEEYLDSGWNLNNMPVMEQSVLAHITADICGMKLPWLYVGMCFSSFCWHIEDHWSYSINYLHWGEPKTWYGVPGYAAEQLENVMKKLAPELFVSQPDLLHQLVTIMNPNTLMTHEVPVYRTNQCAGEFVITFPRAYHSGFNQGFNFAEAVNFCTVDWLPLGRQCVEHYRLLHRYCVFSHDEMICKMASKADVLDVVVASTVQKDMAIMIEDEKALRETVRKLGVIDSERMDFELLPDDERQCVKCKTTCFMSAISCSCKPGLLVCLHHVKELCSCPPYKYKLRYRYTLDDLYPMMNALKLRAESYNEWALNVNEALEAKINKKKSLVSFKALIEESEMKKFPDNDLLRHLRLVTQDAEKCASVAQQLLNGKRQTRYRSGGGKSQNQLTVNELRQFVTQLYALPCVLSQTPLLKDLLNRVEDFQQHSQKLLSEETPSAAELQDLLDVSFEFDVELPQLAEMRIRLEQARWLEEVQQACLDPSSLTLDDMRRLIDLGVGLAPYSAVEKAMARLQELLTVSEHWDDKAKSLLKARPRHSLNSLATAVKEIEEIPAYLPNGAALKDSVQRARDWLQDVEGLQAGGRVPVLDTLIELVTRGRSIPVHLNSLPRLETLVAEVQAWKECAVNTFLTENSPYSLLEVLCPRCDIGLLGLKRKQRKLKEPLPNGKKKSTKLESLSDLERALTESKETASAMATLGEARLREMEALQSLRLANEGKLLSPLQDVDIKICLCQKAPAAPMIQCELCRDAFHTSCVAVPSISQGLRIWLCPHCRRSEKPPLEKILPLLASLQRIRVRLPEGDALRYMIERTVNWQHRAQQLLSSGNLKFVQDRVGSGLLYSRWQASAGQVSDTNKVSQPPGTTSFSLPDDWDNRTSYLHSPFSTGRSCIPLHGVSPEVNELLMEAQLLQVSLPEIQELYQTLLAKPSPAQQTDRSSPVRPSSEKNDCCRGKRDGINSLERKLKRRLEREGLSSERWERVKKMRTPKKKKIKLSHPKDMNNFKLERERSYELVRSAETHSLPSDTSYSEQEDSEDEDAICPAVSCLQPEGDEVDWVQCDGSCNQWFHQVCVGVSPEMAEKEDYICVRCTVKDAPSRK

The test addresses Lysine-specific demethylase 5B (Homo sapiens) (UniProt Q9UGL1). The experiment in a line: Optimization screen for KDM5B Histone Demethylases FDH coupled qHTS against the LOPAC library (AID 1347166). Further: 0% is about no effect. The settings on record: KDM5B demethylation, FDH-coupled NADH fluorescence (FDH is formaldehyde dehydrogenase); at 57.5 µM (top of the series). In a few lines: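 KDM5BDeltaAP (200nM final) in 50mM HEPES pH 7.5, 0.01% Tween-20 was preincubated with compound for 10 min at room temperature. A substrate mix of 12.5uM H3K4Me3, 25uM a-ketoglutarate, ascorbate, Fe2+, NAD+ and formaldehyde dehydrogenase was then added. NADH fluorescence (340/450 nm) was read initially and after 30 min.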
(In qHTS, concentration-response curves come from the screen itself.)
Turning to `CN1C2CCC1CC(OC(c1ccccc1)c1ccccc1)C2` (stereo not given), the activity, negative = inhibition was -5.47%.
Turning to `O=C(O)C1=CCCNC1`, the activity, negative = inhibition was -1.96%.
For the compound `Fc1ccc(CN(C2=NCCN2)c2c(Cl)cccc2Cl)cc1`, the activity, negative = inhibition was 2.64%.
Turning to `NCC(O)(CS(=O)(=O)O)c1ccc(Cl)cc1` (stereo not given), the activity, negative = inhibition is -2.36%.
In the case of `NC(=O)CNCCC(c1ccccc1)c1ccccc1` it was 2.72%; in that of `Nc1ncnc2c1ncn2C1CCCO1` (stereo not given), -7.06%.
To `N=S(=O)(O)Cc1noc2ccccc12` belongs 3.62%; to `CC#CCOC(=O)c1c(C)nc2sc3c(c2c1N)CCC(O)C3` (stereo not given), -10.9%; to `OC[C@H]1NC[C@@H](O)[C@@H]1O`, 1.64%.
For the compound `NC(N)=[N+]1CCc2ccccc2C1`, the activity, negative = inhibition was 2.33%.
In the case of `CN[C@H](CC(=O)O)C(=O)O`, the activity, negative = inhibition is -14.8%.
In the case of `CNCCc1cnc(CCC(c2ccccc2)c2ccccc2)[nH]1` it was -15.1%; in that of `N[C@@H](Cc1ccc(O)c(I)c1)C(=O)O`, -7.59%.
To `Cc1ccc2c(c1)C(N1CCN(C)CC1)=Nc1cccnc1N2` belongs -6.11%; to `OC[C@H]1O[C@H](n2cnc3c(N[C@H]4CCC[C@@H]4O)ncnc32)[C@H](O)[C@@H]1O`, -3.36%.
On to `O=[N+]([O-])c1cccc2c(Br)[nH]nc12`, for which the activity, negative = inhibition was -1.9%.
In the case of `O=c1cc(-c2ccccc2F)[nH]c2cc3c(cc12)OCO3` it was -604% (active); in that of `COc1ccc2c(c1)c(CC(=O)O)c(C)n2Cc1ccc(Cl)cc1`, -5.89%.
In the case of `COC(=O)C(C)(N)Cc1ccc(O)cc1` (stereo not given) it was -17.5%.
`C=C1C(=O)O[C@@H]2[C@H]3O[C@]3(C)CCC=C(C)CC[C@@H]12`: the activity, negative = inhibition is -8.83%.
With `Nc1ccc(CCNc2ncnc3c2ncn3C2OC(CO)C(O)C2O)cc1` (stereo not given), the activity, negative = inhibition was -7.72%.
To `CC(=O)NNC(=O)N1Cc2ccccc2Oc2ccc(Cl)cc21` belongs -5.14%; to `CCCCOc1cc(CC2CNC(=O)N2)ccc1OC` (stereo not given), -3.5%.
In the case of `NC(=O)c1cc[n+](CC2=C(C(=O)O)N3C(=O)[C@@H](NC(=O)[C@@H](c4ccccc4)S(=O)(=O)[O-])[C@H]3SC2)cc1` it was -15.3%; in that of `Nc1nc2c(nc(Br)n2C2OC3COP(=O)(O)O[C@@H]3C2O)c(=O)[nH]1` (stereo not given in full), -2.81%; in that of `CN1CC(O)C(O)C(O)C1CO` (stereo not given), -6.96%.
In the case of `COc1cc(CC(=O)O)ccc1O` it was -5.93%; in that of `C=C1C[C@@]23CC[C@H]4[C@@](C)(CCC[C@@]4(C)C(=O)O)[C@@H]2CC[C@]1(O)C3`, -2.05%.
As to `CC(C)(C)c1ccc(/C=C/C(=O)Nc2ccc3c(c2)OCCO3)cc1`, the activity, negative = inhibition is -12.1%.
To `CC(=O)C(C)=O` belongs -10.5%; to `C[C@@H](NCCc1ccc(O)cc1)[C@@H](O)c1ccc(O)cc1`, -4.75%; to `NCC(O)C1CCCCCCC1` (stereo not given), -4.79%.
With `CSC(N)=NCCC[C@H](N)C(=O)O`, the activity, negative = inhibition was -3.11%.
To `Nc1ncnc2c1nc(Br)n2C1OC2COP(=O)(O)O[C@@H]2C1O` (stereo not given in full) belongs -2.56%; to `CCN1C(=O)C=CC1=O`, -3.85%.
